Screens from PubChem.
In the library only some 19% were active in any assay of this set; here they are far more common.
Pf growth 96h: P. falciparum growth inhibition at 96 hour, primary screen for plastid delayed-death inhibitors | P. falciparum luciferase reporter growth, 96 h | Potency, µM (doses to about 28.7 µM), for inactives: at the highest dose activity change, negative = inhibition, usual class: inhibitors | hit rate 6.9% among 320,000 | AID 504834; note: potency is the fitted concentration of half-maximal effect; % is set by controls: 0 for no effect and ±100 for the full control effect
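P. falciparum expressing integrated firefly luciferase, in erythrocytes at 2% hematocrit, 0.05% parasitemia, incubated with compounds 96 h at 37 C, 5% CO2. Growth inhibition read as loss of luminescence; two-generation exposure targets delayed-death apicoplast inhibitors.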
SARS PLP yeast: blocks SARS-CoV papain-like protease in a yeast assay | S. cerevisiae expressing SARS-CoV PLpro, growth rescue | Potency, µM (highest dose often 32.9 µM), for inactives: at the highest dose activity, positive = growth rescue, most hits filed as activators | AID 485353 | hit rate 0.19% among 330,000; calls by dose curve; note: potency is the fitted concentration of half-maximal effect; 0% is about no effect; nearly all actives have a fitted effect of over 55% in size
Pf growth 48h: P. falciparum growth inhibition at 48 hours (one generation); P. falciparum luciferase growth in erythrocytes, 48 h; Potency, µM (top dose mostly 28.7 µM), for the others: at the top dose activity change, negative = inhibition, actives largely listed as inhibitors; hit rate 5.9% among 310,000; AID 504832; note: potency is the fitted concentration of half-maximal effect; % is set by controls: 0 for no effect and ±100 for the full control effect
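A one-generation exposure of luciferase-tagged malaria parasites in RPMI 1640/Albumax erythrocyte culture, 37 C and 5% CO2. Inhibition is inferred from decreased luminescence after adding detection reagent.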
Cycloheximide cs: counter-screen hit for Shiga toxin inhibitors, cycloheximide. cell reporter, cycloheximide protein synthesis inhibition counterscreen. max response, %. hit rate 12% among 300,000; in the data active = max response mostly above about 13%, no sharp cut-off; inactive = mostly below about 14%; note: read at 38.3 µM for the half of the compounds with a filed dose; 0% is about no effect
AMA1 RON2 block: inhibitors of Plasmodium falciparum AMA1-RON2 interaction; AlphaScreen AMA1-biotinylated RON2 peptide binding; Potency, µM (highest dose often 58.2 µM), without a hit: top-dose activity change, negative = inhibition, usual class: inhibitors; hit rate 0.2% among 360,000;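 note: potency is the fitted concentration of half-maximal effect; 0% = vehicle wells and -100% = peptide control; nearly all actives have a fitted effect of over 45% in size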
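AMA1 (3D7) with his tag at 25 nM final met compounds first, then biotinylated RON2 peptide at 25 nM; detection used donor plus acceptor beads, 10 µg/mL apiece, read by AlphaScreen after 30 min at room temperature.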
Shiga inhibitor: inhibitors of Shiga toxin in Vero cells; Vero cells, Shiga toxin protein synthesis inhibition reporter; inhibition, % at 38.7 µM; hit rate 9.2% among 290,000; in the data active = inhibition mostly above about 28%, no sharp cut-off; inactive = mostly below about 43%; note: 0% is about no effect
Active calls of the source: *. Unless noted, calls come from the whole dose curve; as a rule, active = well fitted curve in the direction sought with a large enough effect; inconclusive = small, poorly fitted or top-dose-only effect, or another doubt; inactive = no such curve, though single readings can be large; an effect the other way counts as inactive or inconclusive.

For COc1ccc(-c2nc3c(n2O)CCC/C3=N\O)cc1 the results were Pf growth 96h 156.3%, SARS PLP yeast -2.3%, Pf growth 48h 71.8%, Cycloheximide cs 27.3*, AMA1 RON2 block 3.4% and Shiga inhibitor 76.7.
Cc1ccc(C)c(CN2CCC(CNC(=O)Nc3ccc(C)c(C)c3)CC2)c1 was read as Pf growth 96h 14.0%, SARS PLP yeast -0.1%, Pf growth 48h 4.15µM*, Cycloheximide cs 1.7, AMA1 RON2 block -6.6% and Shiga inhibitor -10.6.
Screening Cc1cccc(C)c1NC(=O)C1(C)CCC(=O)N1C1CCN(Cc2ccccc2)CC1 (stereo not drawn) returned AMA1 RON2 block 8.8%.
O=C(Nc1nccs1)c1cncc(Br)c1 was read as Pf growth 96h 240.7%, SARS PLP yeast 0.9%, Pf growth 48h 207.8%, Cycloheximide cs 48.5*, AMA1 RON2 block 87.0% and Shiga inhibitor 95.7*.
`CCOC(=O)c1c(S(=O)(=O)NCC(=O)Nc2cccc(C)n2)c(C)n(C)c1C` gave Pf growth 96h 0.1%, SARS PLP yeast inconclusive, Pf growth 48h -9.2%, Cycloheximide cs 10.5, AMA1 RON2 block -12.3% and Shiga inhibitor -1.3.
Screening O=C(NCc1ccon1)C1CCC(=O)N(CCc2ccc(Cl)cc2)C1 (stereo not drawn) returned Pf growth 96h inconclusive, SARS PLP yeast 1.8%, Pf growth 48h -7.6%, Cycloheximide cs 1.6, AMA1 RON2 block 11.7% and Shiga inhibitor -7.8.
O=C(CC1CCCCC1)NCc1ccccc1Cl was read as Pf growth 96h inconclusive, SARS PLP yeast -0.7%, Pf growth 48h 162.9%, Cycloheximide cs 38.4*, AMA1 RON2 block 6.3% and Shiga inhibitor 48.8.
For Cc1ccccc1-n1c(-c2ccc(=O)[nH]n2)n[nH]c1=S the results were Pf growth 96h 23.8%, SARS PLP yeast 0.3%, Pf growth 48h -7.7%, Cycloheximide cs 1.3, AMA1 RON2 block 2.0% and Shiga inhibitor 16.2.
COCCN1CCN(C(=O)c2ccc3oc(CCc4ccccc4)nc3c2)CC1 was read as Pf growth 96h -17.2%, SARS PLP yeast 2.4%, Pf growth 48h 26.7%, Cycloheximide cs 23.4*, AMA1 RON2 block 9.5% and Shiga inhibitor 35.1.
Cc1ccc(C(=O)N2CCN(c3ccccc3F)CC2)cc1S(=O)(=O)N1CCOCC1 was read as Pf growth 96h 136.0%, SARS PLP yeast 9.7%, Pf growth 48h -29.2%, Cycloheximide cs -3.4, AMA1 RON2 block 6.3% and Shiga inhibitor 19.5.
`CCOc1ccc(-n2c(-c3ccc(Cl)cc3)c[n+]3c2SCC3)cc1` gave Pf growth 96h 0.0465µM*, SARS PLP yeast -1.1%, Pf growth 48h 13.1µM*, Cycloheximide cs 0.8, AMA1 RON2 block 9.0% and Shiga inhibitor 13.6.
Screening C/C(=N/Nc1nc(-c2ccccc2F)nc2ccccc12)c1ccccc1O returned Pf growth 96h inconclusive, SARS PLP yeast -0.1%, Pf growth 48h inconclusive, Cycloheximide cs -1.1, AMA1 RON2 block 60.6% and Shiga inhibitor -3.0.
For CCC12CC3CC(C1)CC(C(=O)NNC(N)=O)(C3)C2 the results were Pf growth 96h 0.0%, SARS PLP yeast 1.1%, Pf growth 48h 48.9%, Cycloheximide cs 1.1, AMA1 RON2 block -1.8% and Shiga inhibitor -2.1.
`CN1CCN(C(=O)COCc2cc(-c3ccc4c(c3)OCO4)on2)CC1` gave Pf growth 96h -11.0%, SARS PLP yeast 0.2%, Pf growth 48h 32.0%, Cycloheximide cs 18.1*, AMA1 RON2 block 1.7% and Shiga inhibitor 23.4*.
Screening CC1=CC(C)(C)N2C(=O)C(=Nc3ccc(O)cc3)c3cccc1c32 returned Pf growth 96h inconclusive, SARS PLP yeast -1.0%, Pf growth 48h inconclusive, Cycloheximide cs -1.3, AMA1 RON2 block 20.5% and Shiga inhibitor 46.1*.
`COc1ccc(-n2nnnc2SCC(=O)NCCc2ccc(OC)c(OC)c2)cc1` gave Pf growth 96h 5.22µM*, SARS PLP yeast -3.1%, Pf growth 48h -12.8%, Cycloheximide cs 0.3, AMA1 RON2 block 18.3% and Shiga inhibitor 13.4.
For CCN(C(=O)COC(=O)/C=C/c1ccco1)c1c(N)n(Cc2ccccc2)c(=O)[nH]c1=O the results were Pf growth 96h -26.3%, SARS PLP yeast 0.7%, Pf growth 48h -22.5% and AMA1 RON2 block 3.2%.
Cc1ccc(S(=O)(=O)Oc2ccc(C)cc2/C=N/N=C2\NC(=O)C(C)S2)cc1 (stereo not drawn) was read as Pf growth 96h inconclusive, SARS PLP yeast -2.4%, Pf growth 48h 31.9%, Cycloheximide cs 30.2*, AMA1 RON2 block 50.5% and Shiga inhibitor 72.6*.
For O=C(Nc1cccs1)Nc1ccccc1Br the results were Pf growth 96h inconclusive, SARS PLP yeast -9.9%, Pf growth 48h 78.2%, Cycloheximide cs 30.1*, AMA1 RON2 block -4.3% and Shiga inhibitor 46.7*.
For O=C1c2sc3nc4n(c(=O)c3c2CCC1Br)CCCCC4 (stereo not drawn) the results were Pf growth 96h 9.28µM*, SARS PLP yeast -14.9%, Pf growth 48h inconclusive, Cycloheximide cs 31.4*, AMA1 RON2 block 5.8% and Shiga inhibitor 52.6*.
Screening CN(C)Cc1nnnn1-c1ccccc1 returned Pf growth 96h 11.5%, SARS PLP yeast -0.7%, Pf growth 48h 18.8%, Cycloheximide cs -2.1, AMA1 RON2 block 1.7% and Shiga inhibitor -6.4.
For COc1ccc(-c2cc(C(=O)Nc3cc(Cl)ccc3O)no2)cc1 the results were Pf growth 96h inconclusive, SARS PLP yeast -2.9%, Pf growth 48h inconclusive, Cycloheximide cs 37.9*, AMA1 RON2 block -4.8% and Shiga inhibitor 69.9*.
CO/N=C/c1ccc(Oc2ccc(C)cc2)c([N+](=O)[O-])c1 was read as Pf growth 96h 134.7%, SARS PLP yeast -2.7%, Pf growth 48h inactive, Cycloheximide cs 43.3*, AMA1 RON2 block -26.5% and Shiga inhibitor 63.8.
O=C(OCc1c(F)cccc1Cl)c1cc([N+](=O)[O-])ccc1N1CCOCC1 was read as Pf growth 96h 6.9%, SARS PLP yeast 4.2%, Pf growth 48h inconclusive and AMA1 RON2 block inconclusive.
`OC(c1ccc(F)cc1)c1nc(-c2cc3ccccc3o2)cs1` (stereo not drawn) gave AMA1 RON2 block 3.3%.
`CN1N=C(C(=O)Nc2ccc3c(c2)CCC3)CCC1=O` gave Pf growth 96h 121.0%, SARS PLP yeast -1.0%, Pf growth 48h 70.1%, Cycloheximide cs 28.0*, AMA1 RON2 block -9.7% and Shiga inhibitor 76.0*.
`Clc1ccccc1-c1ccc(CN2CCN(c3ccccc3)CC2)o1` gave SARS PLP yeast -36.6%, Cycloheximide cs 7.0, AMA1 RON2 block 4.7% and Shiga inhibitor 24.9.
